Common to all, as to test: yeast three-hybrid, YBZ-1, SC-Leu-His + 0.5 mM 3-AT, 4 days
Details in all cases: tags: N-Gal4 AD-HA kept; label: inside an RPR1-promoter hybrid RNA with tandem MS2 sites; ssRNA

For one assay, the target named is PUM1 PUF domain R5-ERC (Homo sapiens, UniProt Q14671 828-1176, C1007E;Q1011C). Put shortly: (§1)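 Each repeat of the Pumilio-1 PUF domain was randomized at its three base-contacting residues, and these libraries were co-expressed from a centromeric plasmid with matching RNA elements in strain YBZ-1. After four days on SC-Leu (input) or SC-Leu-His + 0.5 mM 3-AT (selection), the repeat regions were PCR-amplified and Illumina-sequenced. The interaction score compares variant frequency between input and selection as a log change, computed in log2 with a pseudocount of 1 for absent variants.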
Sequence of PUM1 PUF domain R5-ERC (Q14671 828-1176 C1007E/Q1011C): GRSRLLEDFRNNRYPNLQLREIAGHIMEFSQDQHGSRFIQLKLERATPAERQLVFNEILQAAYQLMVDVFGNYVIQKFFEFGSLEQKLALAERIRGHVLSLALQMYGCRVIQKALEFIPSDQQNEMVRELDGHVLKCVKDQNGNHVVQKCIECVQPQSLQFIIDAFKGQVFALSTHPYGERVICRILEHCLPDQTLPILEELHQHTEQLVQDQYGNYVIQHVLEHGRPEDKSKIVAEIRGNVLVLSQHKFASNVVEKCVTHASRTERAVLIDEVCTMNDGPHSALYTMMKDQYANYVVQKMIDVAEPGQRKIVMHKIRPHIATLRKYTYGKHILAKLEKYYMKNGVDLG

The next assay deals with PUM1 PUF domain R5-KTL (Homo sapiens, UniProt Q14671 828-1176, C1007K;R1008T;Q1011L). Put shortly: as §1
Sequence of PUM1 PUF domain R5-KTL (Q14671 828-1176 C1007K/R1008T/Q1011L): as the sequence (Q14671 828-1176 C1007E/Q1011C) above, with E180K, R181T, C184L counted along it
Another assay concerns the target PUM1 PUF domain R5-LHG (Homo sapiens, UniProt Q14671 828-1176, C1007L;R1008H;Q1011G). Put shortly:
as §1

The next assay concerns the target PUM1 PUF domain R5-KRD (Homo sapiens, UniProt Q14671 828-1176, C1007K;Q1011D). Put shortly: as §1
For the next assay, the target named is PUM1 PUF domain R5-KQV (Homo sapiens, UniProt Q14671 828-1176, C1007K;R1008Q;Q1011V). Put shortly: as §1
Sequence of PUM1 PUF domain R5-KQV (Q14671 828-1176 C1007K/R1008Q/Q1011V): as the sequence (Q14671 828-1176 C1007E/Q1011C) above, with E180K, R181Q, C184V counted along it
Another assay deals with PUM1 PUF domain R4-ARS (Homo sapiens, UniProt Q14671 828-1176, N971A;H972R;Q975S). Put shortly:
as §1

The target in a further assay is PUM1 PUF domain R4-CPG (Homo sapiens, UniProt Q14671 828-1176, N971C;H972P;Q975G). Put shortly:
as §1

The target in another assay is PUM1 PUF domain R3-TCD (Homo sapiens, UniProt Q14671 828-1176, C935T;R936C;Q939D). Put shortly:
as §1

In another assay the target is PUM1 PUF domain R7-RGL (Homo sapiens, UniProt Q14671 828-1176, S1079R;N1080G;E1083L). Put shortly:
as §1

A further assay concerns the target PUM1 PUF domain R7-TPG (Homo sapiens, UniProt Q14671 828-1176, S1079T;N1080P;E1083G). Put shortly: as §1
A further assay deals with PUM1 PUF domain R7-GIV (Homo sapiens, UniProt Q14671 828-1176, S1079G;N1080I;E1083V). Put shortly: as §1
Sequence of PUM1 PUF domain R7-GIV (Q14671 828-1176 S1079G/N1080I/E1083V): as the sequence (Q14671 828-1176 C1007E/Q1011C) above, with E180C, C184Q, S252G, N253I, E256V counted along it
For a further assay, the target named is PUM1 PUF domain R3-SPW (Homo sapiens, UniProt Q14671 828-1176, C935S;R936P;Q939W). Put shortly: as §1
Sequence of PUM1 PUF domain R3-SPW (Q14671 828-1176 C935S/R936P/Q939W): as the sequence (Q14671 828-1176 C1007E/Q1011C) above, with C108S, R109P, Q112W, E180C, C184Q counted along it
The target in another assay is PUM1 PUF domain R8-YYR (Homo sapiens, UniProt Q14671 828-1176, N1122Y;Q1126R). Put shortly: as §1
Sequence of PUM1 PUF domain R8-YYR (Q14671 828-1176 N1122Y/Q1126R): as the sequence (Q14671 828-1176 C1007E/Q1011C) above, with E180C, C184Q, N295Y, Q299R counted along it
A further assay has as its target PUM1 PUF domain R3-SPD (Homo sapiens, UniProt Q14671 828-1176, C935S;R936P;Q939D). Put shortly: as §1
Another assay addresses PUM1 PUF domain R2-VYL (Homo sapiens, UniProt Q14671 828-1176, N899V;Q903L). Put shortly:
as §1

The next assay deals with PUM1 PUF domain R1-RLT (Homo sapiens, UniProt Q14671 828-1176, S863R;R864L;Q867T). Put shortly: as §1
Sequence of PUM1 PUF domain R1-RLT (Q14671 828-1176 S863R/R864L/Q867T): as the sequence (Q14671 828-1176 C1007E/Q1011C) above, with S36R, R37L, Q40T, E180C, C184Q counted along it

Consider seven sequences from paper PMC8384837, “Expanding the binding specificity for RNA recognition by a PUF domain”.

Sequence of PUM1 PUF domain R4-ARS (Q14671 828-1176 N971A/H972R/Q975S): as the sequence (Q14671 828-1176 C1007E/Q1011C) above, with N144A, H145R, Q148S, E180C, C184Q counted along it
Sequence of PUM1 PUF domain R5-LHG (Q14671 828-1176 C1007L/R1008H/Q1011G): as the sequence (Q14671 828-1176 C1007E/Q1011C) above, with E180L, R181H, C184G counted along it
Sequence of PUM1 PUF domain R4-CPG (Q14671 828-1176 N971C/H972P/Q975G): as the sequence (Q14671 828-1176 C1007E/Q1011C) above, with N144C, H145P, Q148G, E180C, C184Q counted along it
Sequence of PUM1 PUF domain R3-TCD (Q14671 828-1176 C935T/R936C/Q939D): as the sequence (Q14671 828-1176 C1007E/Q1011C) above, with C108T, R109C, Q112D, E180C, C184Q counted along it
Sequence of PUM1 PUF domain R3-SPD (Q14671 828-1176 C935S/R936P/Q939D): as the sequence (Q14671 828-1176 C1007E/Q1011C) above, with C108S, R109P, Q112D, E180C, C184Q counted along it
Sequence of PUM1 PUF domain R7-TPG (Q14671 828-1176 S1079T/N1080P/E1083G): as the sequence (Q14671 828-1176 C1007E/Q1011C) above, with E180C, C184Q, S252T, N253P, E256G counted along it
Sequence of PUM1 PUF domain R7-RGL (Q14671 828-1176 S1079R/N1080G/E1083L): as the sequence (Q14671 828-1176 C1007E/Q1011C) above, with E180C, C184Q, S252R, N253G, E256L counted along it
Sequence of PUM1 PUF domain R5-KRD (Q14671 828-1176 C1007K/Q1011D): as the sequence (Q14671 828-1176 C1007E/Q1011C) above, with E180K, C184D counted along it
Sequence of PUM1 PUF domain R2-VYL (Q14671 828-1176 N899V/Q903L): as the sequence (Q14671 828-1176 C1007E/Q1011C) above, with N72V, Q76L, E180C, C184Q counted along it

Turning to “GGCUAGAACUAGUGGAUCCCCCGGCGCCCGGCGGCUCGAGCCCGGGUAAGUGUCAAUAGUCUGCAUGCCGCCGGGCGCCAUGCCUGCAGGUCGACUCUAGAAAACAUG”, the binding signal with PUM1 PUF domain R5-ERC is 1.33 log2 enrichment (interaction score); in the assay with PUM1 PUF domain R5-KTL, 2.84 log2 enrichment (interaction score); with PUM1 PUF domain R5-LHG it was 1.75 log2 enrichment (interaction score); with PUM1 PUF domain R5-KRD it was 6.86 log2 enrichment (interaction score); with PUM1 PUF domain R5-KQV, 5.39 log2 enrichment (interaction score).
As to “GGCUAGAACUAGUGGAUCCCCCGGCGCCCGGCGGCUCGAGCCCGGGUAAGUGUAUAUAGUCUGCAUGCCGCCGGGCGCCAUGCCUGCAGGUCGACUCUAGAAAACAUG”, the binding signal with PUM1 PUF domain R4-ARS was 2.12 log2 enrichment (interaction score); with PUM1 PUF domain R4-CPG it was 3.14 log2 enrichment (interaction score).
Consider “GGCUAGAACUAGUGGAUCCCCCGGCGCCCGGCGGCUCGAGCCCGGGUAAGUGUAAGUAGUCUGCAUGCCGCCGGGCGCCAUGCCUGCAGGUCGACUCUAGAAAACAUG”, for which the binding signal with PUM1 PUF domain R3-TCD is 4.9 log2 enrichment (interaction score).
Turning to “GGCUAGAACUAGUGGAUCCCCCGGCGCCCGGCGGCUCGAGCCCGGGUAAGUUUAAAUAGUCUGCAUGCCGCCGGGCGCCAUGCCUGCAGGUCGACUCUAGAAAACAUG”, the binding signal with PUM1 PUF domain R7-RGL is 3.07 log2 enrichment (interaction score); in the assay with PUM1 PUF domain R7-TPG, 4.42 log2 enrichment (interaction score); with PUM1 PUF domain R7-GIV, 2.42 log2 enrichment (interaction score).
“GGCUAGAACUAGUGGAUCCCCCGGCGCCCGGCGGCUCGAGCCCGGGUAAGUGUAAAUAGUCUGCAUGCCGCCGGGCGCCAUGCCUGCAGGUCGACUCUAGAAAACAUG”: the binding signal in the assay with PUM1 PUF domain R4-ARS was 4.61 log2 enrichment (interaction score); with PUM1 PUF domain R4-CPG it was 4.34 log2 enrichment (interaction score); with PUM1 PUF domain R3-SPW, 3.13 log2 enrichment (interaction score); with PUM1 PUF domain R8-YYR, 5.34 log2 enrichment (interaction score); with PUM1 PUF domain R3-SPD it was 3.36 log2 enrichment (interaction score); with PUM1 PUF domain R5-ERC it was 2.93 log2 enrichment (interaction score). Moreover, the binding signal in the assay with PUM1 PUF domain R5-LHG is 2.63 log2 enrichment (interaction score).
For “GGCUAGAACUAGUGGAUCCCCCGGCGCCCGGCGGCUCGAGCCCGGGUAAGUGUAAAAAGUCUGCAUGCCGCCGGGCGCCAUGCCUGCAGGUCGACUCUAGAAAACAUG”, in the assay with PUM1 PUF domain R2-VYL, the binding signal is 2.41 log2 enrichment (interaction score).
As to “GGCUAGAACUAGUGGAUCCCCCGGCGCCCGGCGGCUCGAGCCCGGGUAAGUGUAAAUUGUCUGCAUGCCGCCGGGCGCCAUGCCUGCAGGUCGACUCUAGAAAACAUG”, the binding signal with PUM1 PUF domain R1-RLT was 4.16 log2 enrichment (interaction score).
